Laboratory results from article PMC7819943, “Rice protein-binding microarrays: a tool to detect cis-acting elements near promoter regions in rice”.
Whole data set: some 39,000 sequences, median “fluorescence intensity (a.u.)” near 4,300, cut for the highest 2% near 39,000. The list comes from a sample in which the highest values are over-represented; it also holds similar and randomly drawn sequences.

The sequences below were run against T1, OsSMF1 (Oryza sativa, UniProt Q6ZLB0 1-436) (assay: protein-binding microarray (RPBM); PBS, 2% BSA, 51.3 ng/ul salmon testes DNA, 50 uM zinc acetate, 200 nM TF, 25 C, 1 h; high values mean tight binding). Conditions: protein: recombinant; tags: N-terminal polyhistidine and DsRed monomer fusion (pET32a); chain copies: 2; label: CyDye5-dUTP incorporated in the synthesized complementary strand; 3' TTTTT single-stranded linker to array surface; dsDNA, one strand shown.
T1 sequence: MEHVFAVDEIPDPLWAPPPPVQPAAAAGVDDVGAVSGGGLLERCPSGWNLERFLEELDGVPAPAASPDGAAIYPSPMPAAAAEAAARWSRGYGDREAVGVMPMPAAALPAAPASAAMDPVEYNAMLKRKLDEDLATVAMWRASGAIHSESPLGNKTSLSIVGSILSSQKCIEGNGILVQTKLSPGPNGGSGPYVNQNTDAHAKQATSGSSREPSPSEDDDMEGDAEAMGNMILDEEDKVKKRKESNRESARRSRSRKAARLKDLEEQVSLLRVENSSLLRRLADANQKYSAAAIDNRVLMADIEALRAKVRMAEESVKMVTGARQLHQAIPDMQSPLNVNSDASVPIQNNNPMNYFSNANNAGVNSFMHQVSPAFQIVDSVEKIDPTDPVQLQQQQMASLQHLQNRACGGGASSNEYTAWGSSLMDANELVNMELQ
How it was run: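 Transcription factors were made in E. coli BL21-CodonPlus as N-terminal fusions to a polyhistidine tag and DsRed, then purified on Ni–NTA. After primer extension with Cy5-dUTP and blocking with 2% BSA, a custom Agilent array was exposed for 1 h at 25 °C to 200 nM protein in PBS, 2% BSA, salmon testes DNA and 50 µM zinc acetate. Washed arrays were scanned on an Axon 4000B, and the binding signal is per-feature fluorescence intensity in arbitrary units.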
For “TAAATCGATCCTACGTCACATGACAGACTGGACCCTTGTCCGGAGTCACCTAGTGCAG”, the binding signal was 10900 fluorescence intensity (a.u.). “ACCGGCTCACTTATGCGCGCGCGGCGCTGAGGTGGCCGCACGGAGTCACCTAGTGCAG” was tested, and the binding signal was 5200 fluorescence intensity (a.u.). For “TTCTTCGAGGACCACATGCGTGAGTGGATGACGGAGTTCCCGGAGTCACCTAGTGCAG”, the binding signal was 3950 fluorescence intensity (a.u.). With “TTGATAATTACTCTTACGTCCCTCACCCTATGCTCCTGTGCGGAGTCACCTAGTGCAG” the binding signal was 3440 fluorescence intensity (a.u.). In the case of “TTTATCTAATTAAAATATATTTATAGCTGACTAATAGTCTCGGAGTCACCTAGTGCAG”, the binding signal was 3480 fluorescence intensity (a.u.). “ACAATTACTGTATTGTGCATATAAGCTGCATATCTATCACCGGAGTCACCTAGTGCAG” was tested, and the binding signal was 39900 fluorescence intensity (a.u.). “GTTCCACATGTCATCCTCTCCCTTTCTTCTTCCTCCCCTCCGGAGTCACCTAGTGCAG” was tested, and the binding signal was 3930 fluorescence intensity (a.u.). In the case of “CTCTTCAGGGAACAGAATCAAATCAGCATTTTAACTAACTCGGAGTCACCTAGTGCAG”, the binding signal was 40100 fluorescence intensity (a.u.). With “TCCTCCCATCTCTCTCTCTTTTGCCCACACTCTTTTCACACGGAGTCACCTAGTGCAG” the binding signal was 5660 fluorescence intensity (a.u.). For “CGACCGACATATCTTCATAATTACCAAGTCATCATGCGACCGGAGTCACCTAGTGCAG”, the binding signal was 4520 fluorescence intensity (a.u.). “CGCGGCAGATCCGCTGGTTGTGGCGGCGTCAGCGGTAGCCCGGAGTCACCTAGTGCAG” was tested, and the binding signal was 4030 fluorescence intensity (a.u.). With “GGCAGCGACCACGACACGTCGTTGTTCCCTCTGCTCCCGCCGGAGTCACCTAGTGCAG” the binding signal was 6470 fluorescence intensity (a.u.). “AGAAGGTTGGAATTTAGTAAGTTGCAGTTACAAATTCAAGCGGAGTCACCTAGTGCAG” was tested, and the binding signal was 53200 fluorescence intensity (a.u.). In the case of “CTCCTCCTCCTCCAGACCTCCACGCGAGCGTGCCCCGGGGCGGAGTCACCTAGTGCAG”, the binding signal was 4470 fluorescence intensity (a.u.). With “AAAATTATTAACTTCTTGTTTCGATCACCCTAATAAATAGCGGAGTCACCTAGTGCAG” the binding signal was 41000 fluorescence intensity (a.u.). With “TCTTCAAACTTCCAACTTTTCCATCACATCAAAACTTTCCCGGAGTCACCTAGTGCAG” the binding signal was 3340 fluorescence intensity (a.u.). In the case of “AGCTTCGGTTTTCTTACTCAGCACAACGGGGTGGTGGCGCCGGAGTCACCTAGTGCAG”, the binding signal was 5360 fluorescence intensity (a.u.). For “ATATGTGGGTCTCATGCTGACTCATCCGCCACGTCAGATACGGAGTCACCTAGTGCAG”, the binding signal was 42600 fluorescence intensity (a.u.). In the case of “TAAGATGGAGGAGGCGAGGAGAGTTGCGTAGGATGGAGTGCGGAGTCACCTAGTGCAG”, the binding signal was 3880 fluorescence intensity (a.u.). For “AGCTTGTGTACCCAGGAGATCTACATACTTCGCTACGTCACGGAGTCACCTAGTGCAG”, the binding signal was 4570 fluorescence intensity (a.u.). With “GCATGCTCTCCGTGCCGTATGCGCTGTCGTAGGGCAGGTGCGGAGTCACCTAGTGCAG” the binding signal was 3760 fluorescence intensity (a.u.). In the case of “ACCGAGTAGATCACTTCCGTGCAAGTTGGTTGACAAGTATCGGAGTCACCTAGTGCAG”, the binding signal was 3480 fluorescence intensity (a.u.). For “TCACCGGTCTCATCCCCGTCATATGCATCCTTATCTCCAACGGAGTCACCTAGTGCAG”, the binding signal was 4020 fluorescence intensity (a.u.). For “GTTGGGGCGCCTCTGGGGCTGTCCACGTCGGATAGCTACACGGAGTCACCTAGTGCAG”, the binding signal was 20700 fluorescence intensity (a.u.). In the case of “CGGCGCCTAGACTGCGTATCGTAGCTGTCGAACGTGTCGTCGGAGTCACCTAGTGCAG”, the binding signal was 3640 fluorescence intensity (a.u.). For “ACCAACCAACCAACCAACCAACCAAGCCTCCCAACTCCATCGGAGTCACCTAGTGCAG”, the binding signal was 3810 fluorescence intensity (a.u.). “CCGGCGGCAGTGGCCCGGCGGCGCCGCCACCTTCCGTGCCCGGAGTCACCTAGTGCAG” was tested, and the binding signal was 43700 fluorescence intensity (a.u.). “ATCCACGAGGGCAAGCAAGCAAGCAAGCTCCACCTCTCTGCGGAGTCACCTAGTGCAG” was tested, and the binding signal was 3220 fluorescence intensity (a.u.). In the case of “ACCTGCCCAACCCCAACCCCAACCCTCTCCTCTCCGCCCACGGAGTCACCTAGTGCAG”, the binding signal was 3710 fluorescence intensity (a.u.). “CAAAGCGGCCCAACAATGAACACGTCACTTGTATTCACTACGGAGTCACCTAGTGCAG” was tested, and the binding signal was 7510 fluorescence intensity (a.u.). With “CATTTGTTTTATTTTAGCATTTGTCACTTACATGTGGGACCGGAGTCACCTAGTGCAG” the binding signal was 3180 fluorescence intensity (a.u.). With “ATAAGTACGAATACTAAGTACGTGTGTGTTTGGAGGGTGTCGGAGTCACCTAGTGCAG” the binding signal was 4340 fluorescence intensity (a.u.). For “AGGATTTCATGTGTTTTGGTTAACATATTCATGTGTGTCTCGGAGTCACCTAGTGCAG”, the binding signal was 3500 fluorescence intensity (a.u.). For “GGGAGGTGTGGTGATCGATCGCCATGCGCGGATTTTCTAACGGAGTCACCTAGTGCAG”, the binding signal was 5590 fluorescence intensity (a.u.). “CGTATCTCATCTTTTCGTTTATACTTATACTTATCAGTCACGGAGTCACCTAGTGCAG” was tested, and the binding signal was 3230 fluorescence intensity (a.u.). For “CAGTTCCCAGCTGGACCTCCGACCTCCTACCTCCTCACCTCGGAGTCACCTAGTGCAG”, the binding signal was 3340 fluorescence intensity (a.u.). In the case of “CGGCCGCCGCGACACCCGCCGCCACGTCGCCCCGCCACGCCGGAGTCACCTAGTGCAG”, the binding signal was 9460 fluorescence intensity (a.u.). In the case of “GCCTCTCCTCAAGCGGTGGAGAGCGCGGACGTGGACGTGCCGGAGTCACCTAGTGCAG”, the binding signal was 6520 fluorescence intensity (a.u.). “GGTGTGGAGGGGTTGGACCAGAGCACGACGACGGCGAGGACGGAGTCACCTAGTGCAG” was tested, and the binding signal was 45100 fluorescence intensity (a.u.). In the case of “GAGAGAATCTTGGAACGATTAGTAGTACATAAAGTAGAATCGGAGTCACCTAGTGCAG”, the binding signal was 3650 fluorescence intensity (a.u.). In the case of “CACAACCACAAGGTTGTCATTACCTCTATCATCGGTGTAACGGAGTCACCTAGTGCAG”, the binding signal was 3380 fluorescence intensity (a.u.). “ACAAACCGAGGAGGAGGAGGAGGGCCCACCAGCCACCACGCGGAGTCACCTAGTGCAG” was tested, and the binding signal was 3310 fluorescence intensity (a.u.).
